In PubChem BioAssay AID1974 (The Scripps Research Institute Molecular Screening Center, 2009):
Several values for one entry are separate records, joined by “and”; a condition that tells them apart may be missing. Equal entries are not always repeated. In all, about 300,000 compounds went through this assay and about 3,200 (1.1%) were called active. For the sample, actives were picked, then their nearest neighbours and some compounds at random. A number with no mark means an inactive call.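 The calls were made as follows: active = inhibition above the campaign mean inhibition plus 3 SD (cut at about 35% in these data); inactive = the rest.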

Each molecule was assayed against Glutathione S-transferase omega-1 (Homo sapiens) (UniProt P78417) (assay: human GSTO1 enzyme inhibition – biochemical, fluorescence polarization, counter-screen for RBBP9 inhibitor project, primary screen (AID 1974;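 also: 0% = GSTO1-1 with DMSO and 100% = wells lacking GSTO1-1 enzyme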)). Settings: recombinant GSTO1, activity-based probe fluorescence polarization; at 5.96 µM; active compounds read high.
Sequence of Glutathione S-transferase omega-1 (Homo sapiens) (P78417 whole entry, looked up): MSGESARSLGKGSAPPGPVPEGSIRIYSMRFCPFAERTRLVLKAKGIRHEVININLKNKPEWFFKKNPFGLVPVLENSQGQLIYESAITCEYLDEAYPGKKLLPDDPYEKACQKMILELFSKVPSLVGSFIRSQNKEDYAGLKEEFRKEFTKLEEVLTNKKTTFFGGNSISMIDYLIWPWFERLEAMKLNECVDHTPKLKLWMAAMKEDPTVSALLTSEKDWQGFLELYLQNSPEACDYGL
In the case of `CN1C(C(=O)NCc2ccco2)CC2Cn3c(nc4ccccc43)C21` (stereo not given), the inhibition is reported as 6.49%. Molecule `O=c1[nH]c(SCc2ccccc2)nnc1-c1ccccc1` has an inhibition of -7.41%. With `NNC(=O)c1oc2nc(-c3ccccc3)cc(-c3ccco3)c2c1N` the inhibition was 38.1% (active). For `COc1ccc(CNC(=O)CNC(=O)c2sc3ccccc3c2Cl)cc1OC`, the inhibition was -3.56%. `O=C(O)Cc1csc(-c2cccc(Oc3ccccc3)c2)n1` was tested, and the inhibition was 2.72% and 8.12%. For `CC[N+](C)(CC)CCC[n+]1c(-c2ccccc2)c2cc(N)ccc2c2ccc(N)cc21`, the inhibition was 92.8% (active). Molecule `Cc1cc(C)n2nc(C(=O)OCC(=O)N(CCC#N)c3ccc(F)cc3)nc2n1` has an inhibition of 7.91%. For `COCCCN(C(=O)CSCc1ccc(C)cc1)c1c(N)n(Cc2ccccc2)c(=O)[nH]c1=O`, the inhibition was -12.2%. `O=C(Nc1nc(-c2ccco2)c(-c2ccco2)s1)c1ccco1` gave an inhibition of 28.3%. For `CCN1CCN(C(=O)N[C@@H](C(=O)N[C@@H]2C(=O)N3C(C(=O)O)=C(CSc4nnnn4C)CS[C@H]23)c2ccc(O)cc2)C(=O)C1=O`, the inhibition was -2.08%. `COc1ccc2oc(=O)c(C(=O)NCc3ccccn3)cc2c1` showed an inhibition of 3.7%. `Cc1csc2nc(O)c(C(=O)NCCN3CCOCC3)c(=O)n12` was tested, and the inhibition was -2.86%. Molecule `O=C(CN1C(=O)c2ccccc2C1=O)NCc1ccc(C(=O)O)cc1` has an inhibition of 3.69%. `CC(C)c1ccc(S(=O)(=O)N2CCN(C(=O)CN3C(=O)NC(C)(c4ccccc4)C3=O)CC2)cc1` (stereo not given) was tested, and the inhibition was 4.89%. In the case of `O=C(CSc1nc(=O)n2ccccc2n1)Nc1ccc2c(c1)OCCO2`, the inhibition is reported as 3.74%. `CC(Sc1nn(-c2ccc(Cl)cc2)c(=S)s1)C(=O)NCC1CCCO1` (stereo not given) showed an inhibition of -4.24%. In the case of `Cc1ccc(C(=O)N/N=C/c2sc(=O)n(Cc3cccc(C(=O)O)c3)c2Cl)cc1`, the inhibition is reported as 40.4% (active). In the case of `Cc1ccc(S(=O)(=O)CC(=O)Nc2sc(C)c(C)c2C(N)=O)cc1`, the inhibition is reported as 0.44%. For `O=C1CCCN1C(=O)COc1ccc([N+](=O)[O-])cc1`, the inhibition was -4.91%. `CCC(C)c1ccccc1N1CC(C(=O)N2CCN(S(=O)(=O)c3ccc(F)cc3)CC2)CC1=O` (stereo not given) gave an inhibition of 2.71%. Molecule `O=S(=O)(Nc1ccc(OC(F)(F)F)cc1)c1cccc2nonc12` has an inhibition of 10.2%. Work on `O=[N+]([O-])c1ncc(Br)cc1Nc1ccccc1` yielded an inhibition of 13.4%. Work on `CCOC(=O)c1c(C)[nH]c(C(=O)OCC(=O)N2CCCC2=O)c1C` yielded an inhibition of -4.82%. Molecule `CC1(C)CC(=O)c2ccc(O)cc2O1` has an inhibition of 8.19%. `CCOc1ccc(S(=O)(=O)N2CCN(C(=S)NCC3CCCO3)CC2)cc1` (stereo not given) showed an inhibition of 2.59%. `CCOC(=O)c1ccccc1C(=O)N1CCOCCOCCOCC1` showed an inhibition of 0.47%. `CN(C)CCn1c2c(c(SCC(=O)NCc3ccccc3)nc1=O)CCC2` gave an inhibition of 0.7%. With `COc1c(O)cc2oc(-c3ccc(O)c(O)c3)cc(=O)c2c1O` the inhibition was 37% (active). In the case of `O=C(O)c1[nH]c2ccccc2c1C(c1cccc(O)c1)c1c(C(=O)O)[nH]c2ccccc12`, the inhibition is reported as 50.4% (active). With `O=C(c1cccnc1)N(c1cc2sc(=O)oc2c2ccccc12)S(=O)(=O)c1ccccc1` the inhibition was 66.5% (active). For `Cc1nc2ccccc2c(=O)n1-c1ccc(NS(=O)(=O)c2ccc(F)cc2F)cc1`, the inhibition was -1.88%. With `Cc1ccc(SCCSc2ncccn2)cc1` the inhibition was -0.48%. With `CC(=O)c1ccc(-c2ccc(Cn3c(C)nc4cc(N)c(C)nc43)cc2)cc1` the inhibition was 4.41%. For `COc1cc(NC(=O)CSC(=S)N2CCCC2)c(OC)cc1Cl`, the inhibition was 1.86%. With `O=c1oc2ccccc2cc1-c1csc(Nc2ccc(O)cc2)n1` the inhibition was 5.73%. With `CC(C)Oc1ccc(C(CC(=O)N2CCOCC2)C(C)C)cc1` (stereo not given) the inhibition was 10.3%. `CCN(C(=O)CSc1ncnc2c1cnn2-c1ccccc1)C1CCS(=O)(=O)C1` (stereo not given) showed an inhibition of -42.3%. `COc1ccc2c(c1)OC(O)(C(F)(F)C(F)F)CC2=O` (stereo not given) was tested, and the inhibition was 42% (active). Molecule `O=c1[nH]c(/C=C/c2cccc(Br)c2)nc2ccccc12` has an inhibition of -7.5%. For `CCOC(=O)C1=C(c2ccc(OC)cc2)C(=O)c2ccccc2C1=O`, the inhibition was 40.5% (active). For `CCOC(=O)COc1cc(O)c2c(=O)cc(-c3ccccc3)oc2c1`, the inhibition was 4.45%. With `O=C(Cc1c[nH]c2ccccc12)OCCOC(=O)Cc1c[nH]c2ccccc12` the inhibition was -2.78%. `O=C(CCN1C(=O)c2ccccc2C1=O)NCCN1CCOCC1` was tested, and the inhibition was 6.46%. For `CCOc1ccc(CCNC(=O)CN2C(=O)NC3(CCc4ccccc43)C2=O)cc1OCC` (stereo not given), the inhibition was 1.55%. `CC(C)Cn1c(N)c(C(=O)NCc2cccs2)c2nc3ccccc3nc21` was tested, and the inhibition was 38.5% (active). For `Cc1ccccc1S(=O)(=O)N1[C@@H](c2cccc(Cl)c2)C(C(=O)O)=CC[C@H]1c1ccc(Cl)cc1`, the inhibition was -219%. For `CC(=O)c1c(C)[nH]c(C(=O)N2CCN(S(=O)(=O)c3ccc(F)c(F)c3)CC2)c1C`, the inhibition was 16.8%. `CCC(C)CCN1CCN=C1N(C)C` (stereo not given) showed an inhibition of 0.8%. Molecule `O=c1cc(O)nc(SCc2ccccc2Cl)[nH]1` has an inhibition of -11.3%. Work on `COC(=O)CCCC1=CC2=CC(=O)C(C)(OC(=O)c3cccs3)C(=O)C2=CN1c1cccc(C#N)c1` (stereo not given) yielded an inhibition of 10.6%. In the case of `Cc1cc(C)cc(NC(=O)NCc2ccccn2)c1`, the inhibition is reported as 0.33%. `Cc1cc(O)c(Sc2ccccc2)c(=O)o1` was tested, and the inhibition was 10.2%. In the case of `CN(C)c1ccc(N/C=C/C(=O)C(F)(F)F)cc1`, the inhibition is reported as 57.6% (active). For `COC(=O)c1ccc(CSc2nncn2C)cc1`, the inhibition was -6.04%. `CCOc1c(Br)cc(/C=C2\C(=O)N(CCC#N)N=C2C)cc1OC` was tested, and the inhibition was 39.6% (active).
